RE007 growth inh = less growth of the S. pombe RE007 Vpr strain; S. pombe RE007 Vpr strain, BacTiter-Glo ATP luminescence, 24 h; Potency, µM (series often up to 92.2 µM), most hits filed as inhibitors; 360,000 compounds, 0.21% hits; AID 651644; active = well fitted falling curve with a large enough effect; inconclusive = small, poorly fitted or top-dose-only effect; inactive = no such curve, though single readings can be large or run the other way; also: nearly all actives have a fitted effect of over 50% in size
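Fission yeast RE007 carrying one integrated HIV-1 vpr copy, seeded at OD 0.01 in PMG+AL medium with 23 nL pinned compound. Grown 24 h at 30 degrees; viability read by BacTiter-Glo luminescence after 5 min.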
Tb PYK inh = inhibitors of Trypanosoma brucei pyruvate kinase | Q57TT1 | TbPYK enzyme, Kinase-Glo Plus ATP luminescence, 45 min | Potency, µM (top dose mostly 76.8 µM), usual class: inhibitors | 410,000 compounds, 0.12% hits; also: nearly all actives have a fitted effect of over 50% in size
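Readout: single end-point luminescence (Kinase-Glo Plus, 10 min). Reaction conditions were TbPYK/substrate plus 130 uM ADP, 45 min at RT, pH 7.2 TEA buffer. No-enzyme wells served as controls, and data were normalized before concentration-response fitting.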
Sm TGR inh = inhibitors of Schistosoma mansoni thioredoxin glutathione reductase | Potency, µM (series often up to 114 µM), hits mostly inhibitors | Q962Y6 | purified TGR, DTNB reduction, TNB absorbance 405 nm | 360,000 compounds, 3% hits; also: nearly all actives have a fitted effect of over 60% in size
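Kinetic colorimetric format: TGR-catalysed, NADPH-driven DTNB reduction monitored via TNB absorbance. Enzyme dispensed at 20 nM; compound exposure 15 min at room temperature before reaction start.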
FMDV inh = antivirals against foot and mouth disease virus; FMDV antiviral cell-based qHTS; Potency, µM (series often up to 57.9 µM), usual class: inhibitors; 410,000 compounds, 1.2% hits; calls by dose curve; tested in HEK293T cells; also: read-out not given here; nearly all actives have a fitted effect of over 45% in size
HCMV inh = inhibitors of human cytomegalovirus; activity change, negative = inhibition, % at 57.5 µM; HFF cells, HCMV-luciferase reporter, 72 h; active compounds read low; AID 1259415; 410,000 compounds, 4.5% hits; in the data active = activity change below about -60%; inconclusive = no clear call, values can overlap the other calls; inactive = above about -39%
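Luciferase read-out from HCMV-luciferase-infected HFFs (MOI 1 PFU/cell) 72 h post infection at 37C; compounds added after 16 h cell attachment; activity normalized between buffer-only basal and Salinomycin (10uM) inhibitor controls.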
Giardia FBPA inh = blocks Giardia fructose-bisphosphate aldolase activity. A8B2U2. purified Giardia FBPA. Potency, µM (highest dose often 59.6 µM), usual class: inhibitors. 290,000 compounds, 0.71% hits. AID 2451; also: nearly all actives have a fitted effect of over 55% in size
Target sequence (A8B2U2 whole entry, looked up): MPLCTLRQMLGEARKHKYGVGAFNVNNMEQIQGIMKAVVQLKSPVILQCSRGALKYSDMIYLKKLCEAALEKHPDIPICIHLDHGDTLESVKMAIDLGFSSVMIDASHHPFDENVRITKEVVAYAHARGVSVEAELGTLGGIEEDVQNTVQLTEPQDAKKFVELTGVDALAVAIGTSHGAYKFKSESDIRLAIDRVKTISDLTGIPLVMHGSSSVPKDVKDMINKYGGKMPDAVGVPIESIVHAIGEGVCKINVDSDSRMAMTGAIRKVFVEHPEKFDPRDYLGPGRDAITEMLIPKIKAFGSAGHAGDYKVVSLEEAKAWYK
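40 nM FBPA preincubated 10 min at RT with compound (up to 57.5 uM final), then substrate plus GAPDH/TPI/NAD/arsenate coupling and diaphorase/resazurin added. Fluorescence read after 20 min at RT, 525/598 nm.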
Each line names hits and unclear results; the compound was inactive in the other large screens. A selection: hits, their analogues and other compounds. The true share with any hit is near 7.7%. Unless noted, calls follow the shape of the dose curve; as a rule, active = well fitted curve in the direction sought with a large enough effect; inconclusive = small, poorly fitted or top-dose-only effect, or another doubt; inactive = no such curve, though single readings can be large; an effect the other way counts as inactive or inconclusive.

Cc1ccc(Oc2nc3c(c(=O)n(Cc4ccccc4)c(=O)n3C)n2C)cc1C	FMDV inh 14µM (no result: RE007 growth inh, Giardia FBPA inh)
Cc1nc2ccc3nc(NC(=O)c4ccc5c(c4)OCCO5)sc3c2s1	HCMV inh -106
Cc1cc(C(=O)c2ccc(Cl)cc2)c(NC(=O)CCl)s1	FMDV inh 25µM
COc1ccc2oc(-c3ccc(C)c(NC(=O)c4ccc(N5CCCCC5)c([N+](=O)[O-])c4)c3)nc2c1	none (no result: RE007 growth inh, Giardia FBPA inh)
CC(=O)O[C@@H]1C[C@H]2C(C)(C)C(=O)C=C[C@]2(C)[C@H]2CC[C@@]3(C)[C@H](c4ccoc4)OC(=O)[C@H]4O[C@]43[C@@]21C	FMDV inh 16µM, HCMV inh -79
CCOC(=O)c1cc(C)n(-c2ccccc2)c1C	HCMV inh -77
COc1ccc2c(c1)-c1nc(-n3ncc(C(=O)NC[C@@H]4CCCN5CCCC[C@H]45)c3C)ncc1CC2	none (no result: RE007 growth inh, Tb PYK inh, Sm TGR inh, HCMV inh, Giardia FBPA inh)
c1ccc(Nc2nnc(-c3ccc4c(c3)OCO4)o2)cc1	none (no result: RE007 growth inh, Tb PYK inh, Sm TGR inh, FMDV inh, Giardia FBPA inh)
CCOC(=O)N1CCN(C(=O)C2COc3ccccc3O2)CC1 (stereo not given)	none
Cc1nc2ccc3nc(NC(=O)c4ccc(S(=O)(=O)N5CCOCC5)cc4)sc3c2s1	none
C=CCNCCCCOc1ccc(OCc2ccccc2)cc1	HCMV inh -69, Giardia FBPA inh inconclusive (no result: Sm TGR inh)
CCn1c(SCc2nnc(-c3ccccc3)o2)nc2c1c(=O)n(C)c(=O)n2C	none (no result: RE007 growth inh, Tb PYK inh, FMDV inh, HCMV inh)
Cn1ccc2cc(S(=O)(=O)N3CCCN(C(=O)Nc4ccccc4Br)CC3)ccc21	none (no result: RE007 growth inh, Giardia FBPA inh)
C=CCSC(=C(C#N)C#N)c1cc2c([nH]1)CCCC2	FMDV inh 11µM
COc1ccc2nc(C)cc(SCC(=O)N/N=C/c3cccc4ccccc34)c2c1	HCMV inh -68
Cc1c(CCOC(=O)CC23CC4CC(CC(C4)C2)C3)sc[n+]1CC(=O)c1ccccc1	FMDV inh inconclusive
O=C(C=Cc1cccnc1)c1ccccc1	RE007 growth inh 44.7µM, FMDV inh 31.6µM (no result: Sm TGR inh, Giardia FBPA inh)
Cc1nn(-c2ccccc2)c(-n2cccc2)c1C(=O)NCc1ccccc1Cl	FMDV inh inconclusive (no result: RE007 growth inh, Giardia FBPA inh)
COCc1c(C(=O)N2CCCCC2c2cccnc2)cnn1-c1ncc2c(n1)-c1ccccc1CCC2 (stereo not given)	none (no result: RE007 growth inh, Tb PYK inh, Sm TGR inh, HCMV inh, Giardia FBPA inh)
COC(=O)[C@@]1(Cc2ccccc2)[C@H]2c3cc(C(=O)N4CCCC4)n(CCN4CNCC4=O)c3C[C@H]2CN1C(=O)c1ccccc1	none (no result: RE007 growth inh, Tb PYK inh, Sm TGR inh, FMDV inh, HCMV inh)
CC(=O)N1Cc2ccccc2C(C)CC12CCCC2 (stereo not given)	FMDV inh 25µM
Cc1no[n+]([O-])c1COc1ccccc1/C=N/n1nnnc1N	HCMV inh -75.2
CC1CC(C)CN(C(=O)c2ccc3c(=O)n(Cc4ccc5c(c4)OCO5)c(=S)[nH]c3c2)C1 (stereo not given)	HCMV inh -81
CN(CC(=O)NCc1ccccc1Cl)S(=O)(=O)c1ccc2c(c1)n(C)c(=O)c(=O)n2C	none (no result: Giardia FBPA inh)
O=C(c1ccc(Br)cc1)C1CCc2occc2C1=O (stereo not given)	Sm TGR inh 56.2µM
O=C(N/N=C/c1cc(Br)ccc1O)c1ccccc1Cl	RE007 growth inh inconclusive, HCMV inh -65, Giardia FBPA inh inconclusive
COCc1ccc(C(=O)N2CCCC(C(=O)c3ccc(SC)cc3)C2)s1 (stereo not given)	FMDV inh inconclusive, HCMV inh -87
Cc1cc(C(=O)O)c(C)n1-c1ccccc1	none

Assay outcomes from PubChem BioAssay.
